About 83,000 compounds went through this panel and 20% of them were active in at least one assay; those are over-represented in the sample as a whole.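 96-well plates, one dose, 48 hours. Percent growth reported; active if below 10.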 Unmarked numbers belong to inactive results. Calls of active or inactive are those of the source.
How the values were obtained:
Experiment in all cases: NCI-60 one-dose screen, 48 h (100 = growth as untreated, 0 = no growth, -100 = all killed)
Conditions in all cases: 10 µM unless noted
SK-MEL-2 melanoma = tested on: SK-MEL-2 melanoma
EKVX NSCLC = tested on: EKVX NSCLC
SN12C renal = tested on: SN12C renal
UO-31 renal = tested on: UO-31 renal
TK-10 renal = tested on: TK-10 renal
ACHN renal = tested on: ACHN renal
CAKI-1 renal = tested on: CAKI-1 renal
A498 renal = tested on: A498 renal
CCRF-CEM leukemia = tested on: CCRF-CEM leukemia
MOLT-4 leukemia = tested on: MOLT-4 leukemia
SR leukemia = tested on: SR leukemia
RPMI-8226 leukemia = tested on: RPMI-8226 leukemia
OVCAR-8 ovarian = tested on: OVCAR-8 ovarian
OVCAR-4 ovarian = tested on: OVCAR-4 ovarian
SK-OV-3 ovarian = tested on: SK-OV-3 ovarian
IGROV1 ovarian = tested on: IGROV1 ovarian
HS 578T breast = tested on: HS 578T breast
NCI/ADR-RES ovarian = tested on: NCI/ADR-RES ovarian
OVCAR-3 ovarian = tested on: OVCAR-3 ovarian
OVCAR-5 ovarian = tested on: OVCAR-5 ovarian

| Compound | growth (SK-MEL-2 melanoma) | growth (EKVX NSCLC) | growth (SN12C renal) | growth (UO-31 renal) | growth (TK-10 renal) | growth (ACHN renal) | growth (CAKI-1 renal) | growth (A498 renal) | growth (CCRF-CEM leukemia) | growth (MOLT-4 leukemia) | growth (SR leukemia) | growth (RPMI-8226 leukemia) | growth (OVCAR-8 ovarian) | growth (OVCAR-4 ovarian) | growth (SK-OV-3 ovarian) | growth (IGROV1 ovarian) | growth (HS 578T breast) | growth (NCI/ADR-RES ovarian) | growth (OVCAR-3 ovarian) | growth (OVCAR-5 ovarian) |
| --- | --- | --- | --- | --- | --- | --- | --- | --- | --- | --- | --- | --- | --- | --- | --- | --- | --- | --- | --- | --- |
| COc1cc(OC)cc(-c2cc(-c3c[nH]c4ccccc34)nc(-c3c[nH]c4ccccc34)c2C#N)c1 | 88.4% | 91.5% | 95.1% | 71.3% | 124% | 97.2% | 91% | 96.7% | 97.2% | 98.6% | 81.3% | 99% | 102% | 102% | 99.9% | 93.7% | 102% | 97.1% | – | – |
| O=C(Nc1cccc(C(F)(F)F)c1)N1CCN(c2cc(-c3cn(-c4ccccc4)nc3-c3cccc(O)c3)ccn2)CC1 | 43.7% | 42% | 49% | 25.3% | 63.3% | 39.2% | 51.8% | 49.4% | 21.5% | 18.9% | 27.6% | 27.8% | 31.4% | 24.9% | 84.7% | 43.3% | 53.5% | 28.5% | 54.4% | – |
| CCc1cc2c(cc1Cl)nc1c(=O)[nH]c(=O)nc-1n2CCOCC(C)C | 80.1% | 68.1% | 57.4% | 57.1% | 176% | 60% | 67.7% | 76.4% | 77.6% | 64.1% | 22.7% | 66.6% | 59.2% | 44.1% | 111% | 58.6% | 98.2% | 74.1% | – | – |
| CCCCSC1=C(Cl)CN(c2ccccc2)C1=O | 121% | 97.8% | 94.6% | 92.2% | 134% | 106% | 94% | 108% | 117% | – | 71.5% | 78% | 102% | 107% | 105% | 106% | 98.6% | 103% | – | 98.8% |
| Cc1cc(=O)oc2cc(OCCCOc3ccc(/C=C/C(=O)Nc4ccc(Br)cc4)cc3)ccc12 | 91.1% | 91.6% | 89.9% | 82.3% | 78.9% | 46.7% | 104% | 82.9% | 83.6% | – | 51.8% | 75.6% | 83.9% | 105% | 98.2% | 72.7% | 76.3% | 64.6% | – | 95.4% |
| Clc1ccc2[nH]cc(-c3nn4cc(-c5cccnc5)nc4s3)c2c1 | 101% | 84.1% | 96.6% | 71.6% | 184% | 87.8% | 69.7% | 109% | 84.3% | – | 109% | 86.9% | 103% | 105% | – | 87.9% | 93.6% | 102% | – | 108% |
| Cc1ccc(C(=O)Nc2ccc(CNCCN3CCNCC3)c(C(F)(F)F)c2)cc1C#Cc1cnc2cccnn12 | 64% | 29.6% | 76.2% | 76.7% | 129% | 57% | 75.9% | -33.4% (active) | -39.7% (active) | – | -39.4% (active) | -23.3% (active) | 2.74% (active) | -23% (active) | – | 11.8% | 36.6% | 71.6% | -20.5% (active) | 51.8% |
| CCNC(=O)Oc1ccc(/C(=C(/C)c2ccc(OC)cc2)c2ccc(OCCN3CCCCCC3)cc2)cc1 | 83.4% | 69.7% | 59.4% | 0.828% (active) | 116% | 61.3% | 14.5% | 54.8% | 36.8% | – | -20.7% (active) | 12.1% | 68.4% | 62.7% | 79% | 65.4% | 16.2% | 59.4% | – | 72.7% |
| N#Cc1nc(-c2ccc(Cl)cc2)oc1N1CCC(S(=O)(=O)N2CCOCC2)CC1 | 114% | 105% | 94.1% | 73.2% | 113% | 100% | 89.7% | 102% | 108% | – | 88.6% | 105% | 101% | – | 119% | 90.5% | 105% | 100% | – | 102% |
| CC1=C(C)C(=O)C(Nc2cccc(C(F)(F)F)c2)=C(Br)C1=O | 104% | 72.9% | 97.1% | 79.1% | 157% | 72.3% | 94.3% | 86.4% | -0.578% (active) | – | 26.1% | -10.8% (active) | 97% | 81.4% | 86% | 74.8% | 99.4% | 103% | 103% | 128% |
| CCOC(=O)c1c(NC(=O)c2ccc(C(F)(F)F)cc2)sc2c(CN3CCN(C)CC3)c(O)ccc12 | 44.8% | 21.5% | -75.7% (active) | -93.6% (active) | -71.2% (active) | -89.4% (active) | -66% (active) | -6.72% (active) | -24.6% (active) | – | -56.9% (active) | -42% (active) | -56.2% (active) | -53.8% (active) | -4.72% (active) | -82.7% (active) | -17.8% (active) | -63.2% (active) | -68.9% (active) | -52.6% (active) |
| CCc1cc(OC(=O)N2CCC(N3CCCCC3)CC2)ccc1Nc1cc(-c2ccc(-n3cccn3)cc2)[nH]n1 | 95.9% | 97% | 77.7% | 46% | 95.7% | 42.9% | 48.4% | 71.3% | 7.95% (active) | – | -9.25% (active) | 20.9% | 86.2% | 85.3% | 85.9% | 56.9% | 66.8% | 82.5% | – | 87.4% |
| CNc1sc(S(=O)(=O)NC)nc1S(=O)(=O)c1ccc(C)cc1 | 103% | 95.2% | 101% | 77.7% | 95.5% | 101% | 91.9% | 93.1% | 104% | – | 101% | 99.2% | 102% | 108% | 105% | 95.1% | 103% | 103% | – | 92.2% |
| O=C(/C=C/c1cccc(F)c1)c1cccc(OCCCCOc2cccc(C(=O)/C=C/c3cccc(F)c3)c2)c1 | 101% | 99% | 95.2% | 96% | 100% | 100% | 99.1% | 110% | 102% | – | 84.8% | 8.56% (active) | 104% | 106% | 109% | 103% | 99.3% | 106% | 105% | 99.1% |
| COc1ccc(-c2nc(C#N)c(N3CCC(S(=O)(=O)N4CCOCC4)CC3)o2)cc1 | 102% | 105% | 99.5% | 89.1% | 131% | 97.8% | 92.9% | 100% | 101% | – | 83.8% | 101% | 106% | 97.8% | 107% | 93% | 102% | 97.2% | – | 97.1% |
| CC(=O)c1cc(C(=O)N2c3ccccc3Sc3ccccc32)n2c1ccc1ccccc12 | 38.3% | 78.4% | 86.7% | 64.6% | 107% | 50.1% | 46.8% | 30.1% | 35.9% | – | 11% | 48.3% | 71.5% | 78.1% | 59.8% | 52.7% | 55.1% | 35.9% | – | 86.6% |

Source: PubChem BioAssay (NCI)
